High-throughput results: PubChem BioAssay, National Center for Advancing Translational Sciences (NCATS)
Sampled rows, rich in hits. Any-hit rate of the full collection: about 1.4%.
Vif-A3F inh: blocks the Vif interaction with APOBEC3F | HeLa A3F-eYFP + Vif (tagged APOBEC3F with the HIV-1 protein that degrades it), YFP fluorescence increase | Potency, µM (top dose mostly 46.1 µM) | hit rate 0.2% among 390,000 | AID 602313; also: nearly all actives have a fitted effect of over 65% in size
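Fluorescence increase (Ex 488/Em 500-530) after overnight compound treatment at 37 deg C flags inhibition of Vif-driven A3F-eYFP loss in stable HeLa A3F-eYFP/Vif cells seeded overnight beforehand.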
ALOX12 inh: ALOX12 (human) lipoxygenase inhibition. Potency, µM (doses to about 108 µM), hits mostly inhibitors. P18054. purified 12hLO, xylenol orange hydroperoxide absorbance. hit rate 1.1% among 580,000
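Hydroperoxide product was detected by ferrous iron/xylenol orange as the 573 to 405 nm absorbance ratio. Arachidonic acid at 40 uM (final) was turned over for 30 min at room temperature by 150 nM human 12hLO, pH 7.0 Hepes buffer, after 15 min compound preincubation.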
Vif-APOBEC3G blk: inhibitors of Vif-APOBEC3G interaction | HeLa A3G-eYFP + Vif (tagged APOBEC3G with the HIV-1 protein that degrades it), YFP fluorescence, overnight | Potency, µM (doses to about 46.1 µM), hits mostly inhibitors | hit rate 0.076% among 410,000 | AID 602310; also: nearly all actives have a fitted effect of over 60% in size
Target sequence (Q9HC16 whole entry, looked up): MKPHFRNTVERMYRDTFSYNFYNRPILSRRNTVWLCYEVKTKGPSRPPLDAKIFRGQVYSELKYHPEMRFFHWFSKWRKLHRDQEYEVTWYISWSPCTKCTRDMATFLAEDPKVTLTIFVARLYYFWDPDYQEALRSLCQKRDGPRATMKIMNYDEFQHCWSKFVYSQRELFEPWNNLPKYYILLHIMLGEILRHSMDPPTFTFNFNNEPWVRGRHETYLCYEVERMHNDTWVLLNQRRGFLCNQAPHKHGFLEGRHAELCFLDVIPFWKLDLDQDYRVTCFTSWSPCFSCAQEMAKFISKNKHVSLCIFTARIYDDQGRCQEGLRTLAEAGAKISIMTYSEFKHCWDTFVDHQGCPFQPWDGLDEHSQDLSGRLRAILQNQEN
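Read-out is eYFP fluorescence (Ex 488/Em 500-530) from Vif-expressing HeLa A3G-eYFP cells; more signal means A3G escaped Vif-mediated degradation. Cells plated overnight, compound pinned in, incubated overnight at 37 deg C.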
TSG101-PTAP inh: blocks PTAP/TSG101 interaction to inhibit HIV-1 budding; Potency, µM (series often up to 115 µM), usual class: inhibitors; Q99816; Fluorescence polarization, FITC-PTAP peptide / Tsg101 binding; 340,000 tested, under 10 active; active = well fitted inhibition curve with a large enough effect in the main read-out, with a control signal flat, not every such curve was filed as active; inconclusive = small, poorly fitted or top-dose-only effect, or effect the other way, or a change in a side signal; inactive = no such curve, though single readings can be large or run the other way
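Fluorescence anisotropy tracks displacement of a FITC-tagged PTAP peptide (50 nM) from the Tsg101 binding domain (10 uM), following a 20 min room-temperature incubation at pH 7.5.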
Akt phos inh: Akt phosphorylation inhibition | activity change, % for hits at 50 µM | hit rate 0.32% among 360,000 | Neuro2A IGF-stimulated pAkt S473 HTRF, 20 min; stronger effect = lower value; in the data active = activity change below about -80%; inconclusive = mostly about -51% to -80%
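Neuro2A cells in DMEM with 0.5% FBS, overnight at 37 deg C, given compound at single 50 µM final, then IGF (6 nM final) for 20 min at 37 deg C. Lysed; phospho-Akt Ser473 by HTRF after 24 h, 665/615 ratio.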
ASM inhibitor: human S-ASM enzyme inhibition | P17405 | placental ASM, HMU-PC fluorogenic substrate, 60 min | Potency, µM (titrated, usually from 57.5 µM), most hits filed as inhibitors | hit rate 0.006% among 340,000 | AID 504937
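qHTS format. ASM enzyme prepared from human placenta hydrolyses the fluorogenic substrate HMU-PC0 (9 uM final) over 60 min at 37 °C after a 10 min compound preincubation.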
Each line names hits and unclear results; the compound was inactive in the other large screens. Unless noted, calls follow the shape of the dose curve; as a rule, active = well fitted curve in the direction sought with a large enough effect; inconclusive = small, poorly fitted or top-dose-only effect, or another doubt; inactive = no such curve, though single readings can be large; an effect the other way counts as inactive or inconclusive.

COCc1nnc(NC(=O)CCn2ccc3ccc(Br)cc32)s1	none (no result: Vif-A3F inh, Vif-APOBEC3G blk, TSG101-PTAP inh, Akt phos inh, ASM inhibitor)
O=C(Oc1ccc(F)cc1)c1ccc(-c2nc3ccccc3s2)s1	none (no result: Vif-A3F inh, Vif-APOBEC3G blk, TSG101-PTAP inh, Akt phos inh, ASM inhibitor)
Cc1ccc(S(=O)(=O)NC2CCN(S(C)(=O)=O)CC2)cc1	none (no result: Vif-A3F inh, Vif-APOBEC3G blk, TSG101-PTAP inh, Akt phos inh, ASM inhibitor)
Cc1ccc(OCC(=O)N/N=C/C=C/c2ccco2)c(Br)c1	ALOX12 inh 39.8µM
Cc1cccc(-c2nc(C#N)c(NCC(C)C)o2)c1	none (no result: Vif-A3F inh, Vif-APOBEC3G blk, TSG101-PTAP inh, Akt phos inh, ASM inhibitor)
O=c1c2c(n3cnnc3n1-c1ccccc1)-c1ccccc1CC21CCCCC1	Akt phos inh -114%
Nc1ccccc1N=Nc1ccccc1N	none
COc1ccc(Br)cc1CN1CCN(C(=O)c2ccco2)CC1	Vif-A3F inh inconclusive, ALOX12 inh 0.501µM
Clc1ccc(-c2nc3ccccn3c2Nc2ccc3c(c2)OCCO3)s1	ALOX12 inh 25.1µM (no result: TSG101-PTAP inh, Akt phos inh, ASM inhibitor)
CC(C)c1ccccc1NC(=O)CCn1cnc2c1c(=O)n(C)c(=O)n2C	none (no result: Vif-A3F inh, Vif-APOBEC3G blk, TSG101-PTAP inh, Akt phos inh, ASM inhibitor)
Cc1ncc(CO)c(/C=N/NC(=S)Nc2ccc(F)cc2)c1O	ALOX12 inh 39.8µM
Cc1cc(CN(C)c2ccc(-c3nc(COc4ccccc4)no3)cn2)on1	none (no result: Vif-A3F inh, Vif-APOBEC3G blk, TSG101-PTAP inh, Akt phos inh, ASM inhibitor)
Oc1ccc(C=NNC(=S)Nc2ccc(F)cc2)c(O)c1	Vif-A3F inh 25.1µM, ALOX12 inh 39.8µM, Vif-APOBEC3G blk inconclusive
CCCSc1cc(N2CCN(C)CC2)nc(-c2ccc(OC)cc2)n1	Akt phos inh -89%
C=CCN1C(=O)S/C(=C\c2cn(CC(=O)OCC)c3ccccc23)C1=O	none (no result: Vif-A3F inh, Vif-APOBEC3G blk, TSG101-PTAP inh, Akt phos inh, ASM inhibitor)
CCN(CCC(=O)Nc1cc(OC)cc(OC)c1)Cc1ccccc1	none
COc1ccc(-c2ccc(C(=S)N3CCN(C(C)=O)CC3)o2)cc1	ALOX12 inh 14µM
CC(C)(C)c1ccc(C(=O)N/C(=C\c2ccco2)C(=O)Nc2ccccc2C(=O)O)cc1	ALOX12 inh 32µM
CC1Sc2ccc(C(=O)NNC(=O)CSc3cccc4cccnc34)cc2NC1=O (stereo not drawn)	ALOX12 inh 7.9µM (no result: Vif-A3F inh, Vif-APOBEC3G blk, TSG101-PTAP inh, Akt phos inh, ASM inhibitor)
S=c1cn[nH]c2ccccc12	ALOX12 inh 40µM
S=C(Nc1ccccc1)Nc1nc2ccccc2n1CCOc1ccc(Cl)cc1	ALOX12 inh 8.91µM
Cc1ccnc(N2C(=O)c3cccc4c([N+](=O)[O-])ccc(c34)C2=O)c1	Vif-A3F inh inconclusive (no result: Akt phos inh)
Cc1cccn2c(Nc3ccc4c(c3)OCCO4)c(-c3ccc(Br)o3)nc12	ALOX12 inh inconclusive (no result: TSG101-PTAP inh, Akt phos inh, ASM inhibitor)
CC1(C)CC(N2CCCCC2)=CC(=NCCCN2CCOCC2)C1	ALOX12 inh 22.4µM (no result: Vif-A3F inh, Vif-APOBEC3G blk, TSG101-PTAP inh, Akt phos inh, ASM inhibitor)
Cc1ccccc1-c1cc(O)c2c(c1)CN(Cc1ccoc1)CCO2	none (no result: Vif-A3F inh, Vif-APOBEC3G blk, TSG101-PTAP inh, Akt phos inh, ASM inhibitor)
O=C(CCc1c[nH]c2ccccc12)NCCC12CC3CC(CC(C3)C1)C2	none (no result: Vif-A3F inh, Vif-APOBEC3G blk, TSG101-PTAP inh, Akt phos inh, ASM inhibitor)
Cc1ccccc1-c1nc(NCc2cccnc2)c2ccccc2n1	ALOX12 inh 28.2µM (no result: Vif-A3F inh, Vif-APOBEC3G blk, TSG101-PTAP inh, Akt phos inh, ASM inhibitor)
O=[N+]([O-])c1cccc(-c2ccc(CN3CCN(c4ccccc4)CC3)o2)c1	ALOX12 inh 7.1µM
O=C(Nc1cccc(-c2nc3ccccc3o2)c1)c1ccccc1Cl	none (no result: Vif-A3F inh, Vif-APOBEC3G blk, TSG101-PTAP inh, Akt phos inh, ASM inhibitor)
O=C(CSc1nc2c(c(-c3cccs3)n1)CCCC2)Nc1cc(Cl)cc(Cl)c1	none (no result: Vif-A3F inh, Vif-APOBEC3G blk, TSG101-PTAP inh, Akt phos inh, ASM inhibitor)
CCc1ccc2oc(C(=O)NCc3ccc(C)cc3)cc(=O)c2c1	none (no result: Vif-A3F inh, Vif-APOBEC3G blk, TSG101-PTAP inh, Akt phos inh, ASM inhibitor)
CCc1nc2c(OCc3ccc(Cl)cc3)cccn2c1N(C=O)Cc1ccccc1	ALOX12 inh inconclusive (no result: Vif-A3F inh, TSG101-PTAP inh, ASM inhibitor)
Cc1ccc2oc(C(=O)Nc3cccc4cccnc34)c(C)c2c1	none (no result: Vif-A3F inh, Vif-APOBEC3G blk, TSG101-PTAP inh, Akt phos inh, ASM inhibitor)
CCOc1cc(CN2CCCCCC2c2ccc(Cl)cc2)ccc1OCC(N)=O (stereo not drawn)	none (no result: Vif-A3F inh, Vif-APOBEC3G blk, TSG101-PTAP inh, Akt phos inh, ASM inhibitor)
O=C(COc1ccc(Cl)cc1)NC1=NN(c2ccccc2)C(=O)C1	ALOX12 inh 45µM
CCCCOc1ccc(-c2cc(C(F)(F)F)c(C#N)c(SCC(=O)O)n2)cc1	Vif-A3F inh 11.2µM
Cc1cccc(OCC2(CNC3CCOCC3)C[C@@H](O)[C@@H](O)C2)n1 (stereo partly drawn)	ALOX12 inh 25µM (no result: Vif-A3F inh, Vif-APOBEC3G blk, TSG101-PTAP inh, Akt phos inh, ASM inhibitor)
